Here are results for 40 molecules from PubChem BioAssay (EPA / NIEHS).

Each structure is given as a SMILES string. Active and inactive are the calls of the source. How the source made its calls: active means hit-call score of the fitted dose curve at least 0.9, where 1 is the maximum; inactive means score below 0.9.

Chain of Transcription factor Sp1 (Homo sapiens) (P08047 whole entry, looked up): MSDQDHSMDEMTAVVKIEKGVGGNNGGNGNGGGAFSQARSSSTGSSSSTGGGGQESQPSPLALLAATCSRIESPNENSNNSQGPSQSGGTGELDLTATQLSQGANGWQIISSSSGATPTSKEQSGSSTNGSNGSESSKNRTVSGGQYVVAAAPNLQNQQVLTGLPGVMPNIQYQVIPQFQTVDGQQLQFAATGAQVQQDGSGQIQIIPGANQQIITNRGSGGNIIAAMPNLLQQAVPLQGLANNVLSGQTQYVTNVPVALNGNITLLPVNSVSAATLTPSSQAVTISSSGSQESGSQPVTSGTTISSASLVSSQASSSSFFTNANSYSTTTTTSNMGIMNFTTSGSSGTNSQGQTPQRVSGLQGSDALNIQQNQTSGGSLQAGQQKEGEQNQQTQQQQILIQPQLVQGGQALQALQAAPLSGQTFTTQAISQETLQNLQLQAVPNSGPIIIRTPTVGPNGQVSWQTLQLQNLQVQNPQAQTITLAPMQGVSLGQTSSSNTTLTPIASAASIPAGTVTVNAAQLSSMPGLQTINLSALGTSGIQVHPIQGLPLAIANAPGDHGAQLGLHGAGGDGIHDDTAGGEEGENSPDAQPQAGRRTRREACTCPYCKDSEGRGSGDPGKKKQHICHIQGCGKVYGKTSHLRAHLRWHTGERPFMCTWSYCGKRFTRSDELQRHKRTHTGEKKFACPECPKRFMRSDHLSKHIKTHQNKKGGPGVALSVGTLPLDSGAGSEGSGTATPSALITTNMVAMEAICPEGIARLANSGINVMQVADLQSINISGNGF

This experiment deals with Transcription factor Sp1 (Homo sapiens) (UniProt P08047). Description: ATG_Sp1_CIS: Attagene CIS-FACTORIAL HepG2 Assay for human Specificity Protein 1 (Sp1) (AID 2282961). The note with it: HepG2 Sp1 cis-reporter transcription, actives raise or lower the signal. Here is the method:
ATG_CIS is a cell-based, multiplexed-readout assay that uses HepG2, a human liver cell line, with measurements taken at 24 hours after chemical dosing in a 24-well plate.ATG_Sp1_CIS is one of 52 assay component(s) measured or calculated from the ATG_CIS assay. It is designed to make measurements of mRNA induction, a form of inducible reporter, as detected with fluorescence intensity signals by Reverse transcription polymerase chain reaction (RT-PCR) and Capillary electrophoresis technology.Data from the assay component ATG_Sp1_CIS was analyzed into 1 assay endpoint. This assay endpoint, ATG_Sp1_CIS, was analyzed with bidirectional fitting relative to DMSO as the negative control and baseline of activity. Using a type of inducible reporter, measures of mRNA for gain or loss-of-signal activity can be used to understand the reporter gene at the transcription factor-level as they relate to the gene SP1. Furthermore, this assay endpoint can be referred to as a primary readout, because this assay has produced multiple assay endpoints where this one serves a reporter gene function. To generalize the intended target to other relatable targets, this assay endpoint is annotated to the dna binding intended target family, where the subfamily is zinc finger.
Human liver HepG2 cells are transiently transfected with multiple reporter transcription units (MRTUs) in 6-well plates using FuGene 6 reagent (Roche; 3 ml FuGene/1 mg DNA). The MRTU constructs are regulated by a cis-regulating element (promoter). […] A major difference between the CIS and TRANS system is that in CIS activities of endogenous TFs are measured, whereas the TRANS assay evaluates changes in activities of exogenous, chimeric NR-Gal4 proteins. […] At the end of 24 hour incubation, total RNA was isolated using TriZol reagent (Invitrogen). The isolated RNA is then reverse-transcribed using oligo(dT) primer and Mo-MLV reverse transcriptase (Invitrogen) with DNAse I (Ambion) treatment for 30 min. The one-tenth of the produced cDNA was amplified by PCR using Taq DNA polymerase (Invitrogen) and two reporter sequence-specific primers. The PCR products were fluorescently labeled by primer extension with 6-arboxyfluorescein (6-FAM) 5'-labeled reporter sequence-specific primer (2 min at 95 C, 20 s at 68 C and 10 min at 72 C) and these products were digested with 5U of HpaI (New England Biolabs) for 2h at 37 C. The fragments were purified using Qiaquick PCR columns (Qiagen), analyzed on an ABI 3130xL genetic analyzer (Applied Biosystems) with peak positions identified by using a set of X-rhodamine (ROX)-labeled MapMarker1000 molecular weight standards (BioVentures). The raw capillary electrophoresis data was processed using Attagraph software (Attagene).
As to `OC1OC[C@@H](O)[C@H](O)[C@H]1O` (stereo not given in full), the outcome was inactive.
The same measure, in the same setting: the entry for `Clc1nc(C(Cl)(Cl)Cl)c(Cl)c(Cl)c1Cl` is “inactive”; for `c1ccc2c(c1)c1cccc3ccc4cccc2c4c31` it is “inactive”.
Still for that read-out and setting: the entry for `CC(C)C1CCC(O)CC1` (stereo not given) is “inactive”; for `Nc1cc(N)cc(C(=O)O)c1` it is “inactive”.
On the same count and under the same terms, the entry for `CCCCCCCCCCCCCOS(=O)(=O)O` is “inactive”; for `CCC(O)CO` (stereo not given) it is “inactive”; for `Nc1ccc(S(=O)(=O)O)c(N)c1` it is “inactive”.
Turning to `Sc1nc(S)nc(S)n1`, the outcome was inactive.
Same read-out and setting: the entry for `Clc1cccc(Cl)n1` is “inactive”; for `C[Si](O[Si](C)(C)C)O[Si](C)(C)C` it is “inactive”.
The same measure, in the same setting: under `CC(C)(C)NC(N)=O` stands “inactive”.
On the same count and under the same terms, the entry for `CCCCCC(=O)OCCc1ccccc1` is “inactive”; for `S=C(S)NCCNC(=S)S` it is “inactive”; for `CC(=O)C=CC1=C(C)CCCC1(C)C` it is “inactive”.
For the molecule `Clc1ccc(Cl)c(Cl)c1Cl`, the molecule was called inactive.
The same measure, in the same setting: the entry for `C=CC(=O)OCCOCCOCC` is “inactive”.
Take `Cc1ccc(O)c(C(C)(C)C)c1`: the AC50 is 80.7 µM (active).
For the molecule `CCCC/C=C\CCCCCCCCCC=O`, the result was inactive.
The same measure, in the same setting: under `N#Cc1ccccc1` stands “inactive”; under `Cc1c(N(C)C)c(=O)n(-c2ccccc2)n1C`, “inactive”; under `CCCCCCC#CC(=O)OC`, “inactive”.
For `CC(C)[C@H]1CC[C@@H](C)CC1=O`, the molecule was called inactive.
As for `Nc1ccc(F)c([N+](=O)[O-])c1`, the molecule was called inactive.
Same read-out and setting: the entry for `NC(=O)NC1NC(=O)NC1=O` (stereo not given) is “inactive”.
Consider `Cc1ccc2ccccc2n1`, for which the call was inactive.
Regarding `CC(=O)Nc1ccccc1O`, the molecule was classed as inactive.
The same measure, in the same setting: the entry for `Cc1ccc(Nc2ccc(O)c3c2C(=O)c2ccccc2C3=O)cc1` is “inactive”; for `COc1cc(C(C)(C)C)c(O)c(C(C)(C)C)c1` it is “inactive”; for `CCc1ccc(C=O)cc1` it is “inactive”.
Consider `OCCOCCOCCOCCO`, for which the result was inactive.
As for `c1cc(C(c2ccc(OCC3CO3)cc2)c2ccc(OCC3CO3)cc2)ccc1OCC1CO1` (stereo not given), the concentration at half-maximal activity (AC50) is 100 µM (active).
`CC(=O)[O][Al][O]C(C)=O`: the call was inactive.
Turning to `CC(=O)C(C)=O`, the molecule was classed as inactive.
With `CCCCCCCCC=O`, the call was inactive.
Take `CC(=O)O[C@H](CC(=O)[O-])C[N+](C)(C)C`: the outcome was inactive.
Same read-out and setting: under `CCOC(=S)SSC(=S)OCC` stands “inactive”; under `CCCCNC(=O)NS(=O)(=O)c1ccc(C)cc1`, “inactive”; under `CC[Si](OC(C)=O)(OC(C)=O)OC(C)=O`, “inactive”.
As to `O=c1cc(-c2ccccc2)oc2cc(O)cc(O)c12`, the outcome was inactive.

Usually AC50 stands for the concentration at which the activity in the assay is half-maximal.
